# Laboratory results reported in PubChem BioAssay (NCATS).
# Several values for one entry are separate records, joined by “and”; a condition that tells them apart may be missing. Equal values may be shown once. Results filed as inconclusive are left out. Entries that show only a call come without a potency. A number with no mark means an inactive call. Activity calls are given as the source filed them. Unless noted, calls follow the shape of the dose curve; as a rule, active = well fitted curve in the direction sought with a large enough effect; inconclusive = small, poorly fitted or top-dose-only effect, or another doubt; inactive = no such curve, though single readings can be large; an effect the other way counts as inactive or inconclusive.
# Legend:
# [1] = target: Cytochrome P450 3A4 (Homo sapiens) (UniProt P08684); experiment: qHTS Assay for Inhibitors and Substrates of Cytochrome P450 3A4 (AID 884); also: nearly all actives have a fitted effect of over 50% in size; also: potency is read from the fitted curve at half-maximal effect
# Chain of Cytochrome P450 3A4 (Homo sapiens) (P08684 whole entry, looked up): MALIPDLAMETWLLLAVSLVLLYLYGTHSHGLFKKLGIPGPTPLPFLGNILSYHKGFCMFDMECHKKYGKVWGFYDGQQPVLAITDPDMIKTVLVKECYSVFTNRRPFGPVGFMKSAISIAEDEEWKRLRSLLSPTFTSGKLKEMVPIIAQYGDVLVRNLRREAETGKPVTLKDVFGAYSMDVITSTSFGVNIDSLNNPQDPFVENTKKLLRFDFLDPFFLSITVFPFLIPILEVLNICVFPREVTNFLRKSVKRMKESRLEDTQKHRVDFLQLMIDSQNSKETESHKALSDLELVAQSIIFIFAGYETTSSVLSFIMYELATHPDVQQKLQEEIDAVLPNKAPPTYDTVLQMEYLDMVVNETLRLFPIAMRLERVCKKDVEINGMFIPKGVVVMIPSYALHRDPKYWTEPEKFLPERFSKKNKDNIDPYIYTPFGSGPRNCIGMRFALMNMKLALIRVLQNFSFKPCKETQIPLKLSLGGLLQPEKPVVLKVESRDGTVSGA
# Method in brief: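 Luminescent readout of luciferin produced by CYP3A4 (20 nM) dealkylation of Luciferin-PPXE, 25 uM (its KM). NADPH-driven reaction ran 60 min at RT after 10 min compound preincubation; data scaled to 57 uM ketoconazole as 100% inhibition.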
# [2] = Cell Viability - LYMP2-009 (AID 968); also: nearly all actives have a fitted effect of over 55% in size; also: potency is read from the fitted curve at half-maximal effect
# [3] = Cell Viability - LYMP2-011 (AID 969); also: nearly all actives have a fitted effect of over 60% in size; also: potency is read from the fitted curve at half-maximal effect
# Method in brief: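 In this qHTS cytotoxicity format, compounds are tested across concentrations on human lymphoblastoid cells in complete medium for 24 hours at 37 C. Viability is taken as cellular ATP measured by luciferase luminescence.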
# [4] = Cell Viability - LYMP2-019 (AID 973); also: nearly all actives have a fitted effect of over 55% in size
# Method in brief: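 Cytotoxicity is scored as a concentration-dependent drop in cellular ATP after cells (2500/well) receive compound for 24 hr at 37 C. Tetraoctylammonium bromide serves as positive control.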
# [5] = Cell Viability - LYMP2-021 (AID 974);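 also: compound exposure lasts 24 hours at 37 °C; nearly all actives have a fitted effect of over 55% in size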; also: potency is read from the fitted curve at half-maximal effect
# Method in brief: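 Loss of cellular ATP, measured with a luciferase-based CellTiter-Glo readout, serves as the toxicity signal in human lymphoblastoid cells treated for 24 hours at 37 C. Potency is reported as AC50 from a standard Hill model.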
# [6] = Cell Viability - LYMP2-002 (AID 977);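 also: series mostly up to about 92 µM; compound exposure lasted 24 h at 37 °C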
# Method in brief: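 Human lymphoblastoid cells, 2500/well, complete medium; 5 h 37 C settle; compound 24 h 37 C; CellTiter-Glo, 30 min RT; luminescence. Decrease in ATP = cytotoxicity; AC50 via Hill equation.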
# [7] = Cell Viability - LYMP2-010 (AID 981); also: nearly all actives have a fitted effect of over 55% in size; also: potency is read from the fitted curve at half-maximal effect
# Method in brief: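 Steps: seed 2500 LYMP2-010 cells per well; incubate 5 hr at 37 C; add compound; incubate 24 hr at 37 C; add CellTiter-Glo, wait 30 min at room temperature; read luminescence. Concentration-response fitted to Hill equation for AC50.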
# [8] = Cell Viability - LYMP2-020 (AID 986); also: nearly all actives have a fitted effect of over 55% in size; also: potency is read from the fitted curve at half-maximal effect
# Method in brief: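 Seed 2500 cells per well and incubate 5 hr at 37 C. Add compounds at a concentration series and incubate 24 hr at 37 C. Add CellTiter-Glo, wait 30 min at RT, read luminescence, and fit a Hill curve for AC50.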
# [9] = Cell Viability - LYMP1-002 - Assay at 40 hr (AID 994); also: nearly all actives have a fitted effect of over 60% in size
# Method in brief: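 Cells are plated at 2500 per well and rested 5 hr at 37 C. Compounds are added and incubated 40 hr at 37 C. CellTiter-Glo reagent is added for 30 min at room temperature before luminescence is read.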
# [10] = qHTS assay for small molecule activators of the nuclear factor-kappa B (NF-kB) signaling pathway (AID 651749; active = well fitted activation curve with a large enough effect in the signal ratio; the % refers to the signal ratio; also: series mostly up to about 77 µM); details: NF-kB-bla ME-180 cells, beta-lactamase FRET ratio, 16 h; active compounds read high
# Method in brief: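 In this qHTS format, compounds acting as activators increase NF-kB-driven beta-lactamase in ME-180 cells, measured as disrupted FRET after 16 hr exposure at 37C and 5% CO2.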
# [11] = qHTS assay for environmental chemicals that activate the Aryl hydrocarbon Receptor (AhR) signaling pathway (AID 651777); details: 1A2-DRE human hepatoma cells, luciferase, 24 h; activation: active compounds read high; also: nearly all actives have a fitted effect of over 15% in size; also: potency is read from the fitted curve at half-maximal effect
# Method in brief: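 Quantitative HTS in stably transfected human liver-derived cells whose luciferase gene sits downstream of the CYP1A2 promoter and dioxin response element. After 24 hr exposure at 37 C, One-Glo luminescence was measured.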
# [12] = qHTS assay for small molecule antagonists of the retinoid-related orphan receptor gamma (ROR-gamma) signaling pathway - cell viability counter screen (AID 720652; active = well fitted curve in the direction sought with a large enough effect in the repeat runs; an effect the other way counts as inactive or inconclusive;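 also: CHO reporter cells with doxycycline-induced ROR-gamma expression; series mostly up to about 92 µM; compound exposure lasted 16 hr before ATP read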)
# Method in brief: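 Steps: seed CHO cells bearing TET-inducible ROR and ROR response element-luciferase; rest 5 hr at 37 C; add compound, then doxycycline; incubate 16 hr; add CellTiter-Glo and read luminescence as ATP-based viability.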
# [13] = qHTS assay for cell viability of HEK293 cells (AID 743288); details: ATP luminescence (CellTiter-Glo), 18 h, active compounds read low; also: nearly all actives have a fitted effect of over 50% in size
# Method in brief: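 HEK293, 18 h, 37 C, ATP luminescence. Cells at 2,000/well were allowed at least 5 h to settle before dosing; CellTiter-Glo developed 30 min at RT.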
# [14] = Cell Viability - Renal Proximal Tubule (AID 545); also: nearly all actives have a fitted effect of over 40% in size
# Method in brief: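 In this qHTS format, normal rat kidney-derived proximal tubule cells in complete culture medium receive compound titrations, then sit 40 hours at 37 °C before luciferase-based ATP quantitation; potency is reported as AC50 from concentration-response curves.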
# [15] = target: Retinoic acid receptor RXR-alpha (Homo sapiens) (UniProt P19793); experiment: qHTS assay for small molecule antagonists of retinoid X receptor alpha signaling (AID 588546; active = well fitted inhibition curve with a large enough effect in the signal ratio, with a control signal flat, not every such curve was filed as active; the % refers to the signal ratio;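 also: cells stimulated with 9-cis-retinoic acid as agonist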); details: HEK293T RXRa-UAS-bla, beta-lactamase ratio, antagonist mode
# Chain of Retinoic acid receptor RXR-alpha (Homo sapiens) (P19793 whole entry, looked up): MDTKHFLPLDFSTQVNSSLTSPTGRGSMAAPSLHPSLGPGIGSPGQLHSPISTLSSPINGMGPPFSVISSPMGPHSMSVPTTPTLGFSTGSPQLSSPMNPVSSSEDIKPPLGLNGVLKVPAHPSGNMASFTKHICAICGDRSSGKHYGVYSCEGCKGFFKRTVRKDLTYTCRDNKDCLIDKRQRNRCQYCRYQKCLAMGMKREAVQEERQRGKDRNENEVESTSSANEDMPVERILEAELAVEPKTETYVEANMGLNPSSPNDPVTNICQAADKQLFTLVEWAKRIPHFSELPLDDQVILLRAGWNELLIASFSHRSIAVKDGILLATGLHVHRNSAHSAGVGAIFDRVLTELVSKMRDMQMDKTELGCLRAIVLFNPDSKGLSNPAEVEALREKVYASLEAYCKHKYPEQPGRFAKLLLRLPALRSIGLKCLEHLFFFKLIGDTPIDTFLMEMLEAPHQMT
# Method in brief: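 Beta-lactamase reporter inhibition, read as CCF4 fluorescence ratio (ex 405, em 460/530 nm) after 2 h at RT. HEK293T UAS-bla cells, 2500/well, were stimulated with 9-cis-RA at 500 or 100 nM final alongside test compound for 18 h at 37 C.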
# [16] = target: Voltage-gated inwardly rectifying potassium channel KCNH2 (Homo sapiens) (UniProt Q12809); experiment: qHTS Assay for Small Molecule Inhibitors of the Human hERG Channel Activity (AID 588834);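 also: top concentration of the series differs between compounds; lower thallium flux fluorescence means stronger hERG block; nearly all actives have a fitted effect of over 50% in size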
# Chain of Voltage-gated inwardly rectifying potassium channel KCNH2 (Homo sapiens) (Q12809 whole entry, looked up): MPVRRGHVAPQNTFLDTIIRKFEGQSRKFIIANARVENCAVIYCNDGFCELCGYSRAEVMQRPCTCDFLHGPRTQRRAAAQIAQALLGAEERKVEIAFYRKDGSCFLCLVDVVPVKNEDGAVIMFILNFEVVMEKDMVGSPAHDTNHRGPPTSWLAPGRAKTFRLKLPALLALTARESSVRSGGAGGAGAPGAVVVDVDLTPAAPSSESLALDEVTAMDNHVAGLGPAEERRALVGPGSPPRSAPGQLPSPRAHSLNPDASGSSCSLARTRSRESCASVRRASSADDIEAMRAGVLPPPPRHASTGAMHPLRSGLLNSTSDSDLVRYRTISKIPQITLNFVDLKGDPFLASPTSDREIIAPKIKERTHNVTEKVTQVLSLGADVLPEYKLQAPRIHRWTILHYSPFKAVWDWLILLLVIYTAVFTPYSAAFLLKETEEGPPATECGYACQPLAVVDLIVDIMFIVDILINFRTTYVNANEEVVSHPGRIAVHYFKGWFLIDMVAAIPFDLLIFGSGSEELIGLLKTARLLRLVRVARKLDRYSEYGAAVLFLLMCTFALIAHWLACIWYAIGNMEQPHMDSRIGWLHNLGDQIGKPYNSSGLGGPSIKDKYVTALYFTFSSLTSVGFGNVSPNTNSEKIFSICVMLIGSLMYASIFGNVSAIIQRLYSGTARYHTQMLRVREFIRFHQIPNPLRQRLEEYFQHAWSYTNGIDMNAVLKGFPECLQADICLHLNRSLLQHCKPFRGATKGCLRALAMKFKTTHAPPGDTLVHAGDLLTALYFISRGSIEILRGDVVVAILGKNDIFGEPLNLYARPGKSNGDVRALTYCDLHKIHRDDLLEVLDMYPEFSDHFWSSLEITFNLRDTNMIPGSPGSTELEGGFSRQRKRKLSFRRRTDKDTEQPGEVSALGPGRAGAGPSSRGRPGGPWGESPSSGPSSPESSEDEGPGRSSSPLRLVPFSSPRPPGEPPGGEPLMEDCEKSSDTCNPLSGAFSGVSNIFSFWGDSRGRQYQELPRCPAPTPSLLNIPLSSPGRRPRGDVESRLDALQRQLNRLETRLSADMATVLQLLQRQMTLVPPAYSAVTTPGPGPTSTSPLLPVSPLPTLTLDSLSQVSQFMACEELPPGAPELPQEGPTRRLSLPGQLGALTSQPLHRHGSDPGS
# Method in brief: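 Homogeneous FluxOR thallium flux assay using hERG-expressing U2OS cells (BacMam). Compound treatment about 10 minutes preceded stimulation; reduced fluorescence taken as channel block.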
# [17] = qHTS assay for small molecule activators of the p53 signaling pathway (AID 651743; active = well fitted activation curve with a large enough effect in the signal ratio, not every such curve was filed as active; the % refers to the signal ratio; also: series mostly up to about 92 µM); details: HCT-116 p53RE-bla, beta-lactamase FRET ratio, 16 h; activation: active compounds read high
# Method in brief: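 Following 16 hours of compound exposure at 37 C, HCT-116 cells bearing the p53RE-bla reporter were loaded with LiveBLAzer B/G FRET substrate for 2 hours at room temperature and fluorescence intensity was recorded.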
# [18] = target: Nuclear receptor ROR-gamma (Homo sapiens) (UniProt P51449); experiment: qHTS assay for small molecule antagonists of the retinoid-related orphan receptor gamma (ROR-gamma) signaling pathway (AID 651802);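 also: CHO cells with doxycycline-induced ROR-gamma expression; series mostly up to about 92 µM; nearly all actives have a fitted effect of over 60% in size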
# Chain of Nuclear receptor ROR-gamma (Homo sapiens) (P51449 whole entry, looked up): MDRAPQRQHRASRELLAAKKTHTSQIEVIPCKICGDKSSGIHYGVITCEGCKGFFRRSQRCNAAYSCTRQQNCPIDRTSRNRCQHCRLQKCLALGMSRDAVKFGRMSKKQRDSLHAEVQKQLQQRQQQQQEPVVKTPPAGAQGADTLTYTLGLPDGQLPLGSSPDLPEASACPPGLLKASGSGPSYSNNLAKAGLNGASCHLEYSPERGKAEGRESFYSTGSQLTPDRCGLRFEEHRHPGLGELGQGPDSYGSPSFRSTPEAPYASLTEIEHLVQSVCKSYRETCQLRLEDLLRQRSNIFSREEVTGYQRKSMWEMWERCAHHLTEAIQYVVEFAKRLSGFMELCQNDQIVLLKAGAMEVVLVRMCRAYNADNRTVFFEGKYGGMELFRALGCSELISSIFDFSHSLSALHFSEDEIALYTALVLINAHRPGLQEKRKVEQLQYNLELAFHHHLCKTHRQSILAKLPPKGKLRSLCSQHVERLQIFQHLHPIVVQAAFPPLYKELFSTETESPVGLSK
# Method in brief: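 Steps: cells dispensed; compound or DMSO transferred by pin tool; doxycycline added to induce the ROR response element-driven luciferase; plates held 16hr at 37C; ONE-Glo added and luminescence measured.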
# [19] = qHTS assay for small molecule agonists of the antioxidant response element (ARE) signaling pathway measured by Nrf2-dependant transcriptional activity (AID 720636; active = well fitted curve in the direction sought with a large enough effect in the repeat runs; an effect the other way counts as inactive or inconclusive)
# Method in brief: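 Quantitative HTS format in HepG2 cells stably expressing an ARE-luciferase reporter; 16 hr compound treatment at 37 C, luciferase signal detected with ONE-Glo.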
# [20] = Cell Viability - LYMP2-017 (AID 972); also: nearly all actives have a fitted effect of over 55% in size; also: potency is read from the fitted curve at half-maximal effect
# Method in brief: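 Cytotoxicity is scored as a concentration-dependent drop in cellular ATP in a human lymphoblastoid line after 24 hr treatment at 37 C. Values are AC50s from Hill-equation modelling.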
smiles,measurement,setting,value
CCCC[N+](=O)[O-],Potency,[1],inactive
same,Potency,[2],inactive
same,Potency,[3],inactive
same,Potency,[4],inactive
same,Potency,[5],inactive
same,Potency,[6],inactive
same,Potency,[7],inactive
same,Potency,[8],inactive
same,Potency,[9],inactive
same,activation,[10],-0.304%
same,activation,[11],0.218%
same,Potency,[12],inactive
same,max response,[13],-6.09%
ClCCOCCCl,outcome,[14],inactive
same,Potency,[1],inactive
same,Potency,[2],inactive
same,Potency,[3],inactive
same,Potency,[5],inactive
same,Potency,[6],inactive
same,Potency,[7],inactive
same,Potency,[8],inactive
same,Potency,[9],inactive
same,max response,[15],4.16%
same,Potency,[16],inactive
same,activation,[17],-1.88%
same,activation,[10],-0.467%
same,activation,[11],-0.172%
same,Potency,[18],inactive
same,Potency,[19],inactive
same,Potency,[12],inactive
Nc1cc(Cl)cc(Cl)c1,outcome,[14],inactive
same,Potency,[2],inactive
same,Potency,[3],inactive
same,Potency,[20],inactive
same,Potency,[4],inactive
same,Potency,[7],inactive
same,Potency,[8],inactive
same,max response,[15],0.872%
same,Potency,[16],inactive
same,activation,[17],1.82%
same,activation,[10],0.8%
same,activation,[11],-0.276%
same,Potency,[18],inactive
same,Potency,[19],inactive
same,max response,[13],5.59%
Nc1ccc(-c2ccc(N)cc2)cc1,outcome,[14],inactive
same,Potency,[2],inactive
same,Potency,[3],inactive
same,Potency,[4],inactive
same,Potency,[5],inactive
same,Potency,[9],inactive
same,max response,[15],0.312%
same,Potency,[16],inactive
same,activation,[17],-1.06%
same,Potency,[18],inactive
same,Potency,[12],inactive
same,max response,[13],2.98%
O=C(Cl)OCc1ccccc1,outcome,[14],inactive
same,Potency,[2],inactive
same,Potency,[3],inactive
same,Potency,[20],inactive
same,Potency,[4],inactive
same,Potency,[6],inactive
same,Potency,[7],inactive
same,Potency,[9],inactive
same,max response,[15],-3.17%
same,Potency,[16],inactive
same,activation,[17],-2.98%
same,activation,[10],-0.156%
same,activation,[11],0.249%
same,Potency,[18],inactive
same,Potency,[19],inactive
same,max response,[13],-3.33%
COC(=O)c1ccccc1N,outcome,[14],inactive
same,Potency,[2],inactive
same,Potency,[3],inactive
same,Potency,[20],inactive
same,Potency,[4],inactive
same,Potency,[5],inactive
same,Potency,[6],inactive
same,Potency,[7],inactive
same,Potency,[9],inactive
same,max response,[15],17.4%
same,Potency,[16],inactive
same,activation,[17],-1.42%
same,activation,[10],-0.425%
same,activation,[11],1.96%
same,Potency,[18],inactive
same,Potency,[19],inactive
same,Potency,[12],inactive
same,max response,[13],-4.36%
O=C(Cl)c1ccccc1F,outcome,[14],inactive
same,Potency,[1],inactive
same,Potency,[20],inactive
same,Potency,[4],inactive
same,Potency,[5],inactive
same,Potency,[6],inactive
same,Potency,[7],inactive
same,Potency,[8],inactive
same,Potency,[9],inactive
same,Potency,[16],inactive
same,activation,[17],-0.282%
same,activation,[11],4.83%
same,Potency,[19],inactive
same,Potency,[12],inactive
N#CCCC#N,outcome,[14],inactive
same,Potency,[1],inactive
same,Potency,[2],inactive
same,Potency,[20],inactive
same,Potency,[4],inactive
same,Potency,[5],inactive
same,Potency,[6],inactive
same,Potency,[7],inactive
same,Potency,[8],inactive
same,Potency,[9],inactive
same,max response,[15],23.2%
same,Potency,[16],inactive
same,activation,[10],0.61%
same,activation,[11],0.758%
same,Potency,[18],inactive
same,Potency,[19],inactive
same,Potency,[12],inactive
Oc1ccc(Cl)c(Cl)c1,outcome,[14],inactive
same,Potency,[1],inactive
same,Potency,[2],inactive
same,Potency,[3],inactive
same,Potency,[20],inactive
same,Potency,[4],inactive
same,Potency,[5],inactive
same,Potency,[6],inactive
same,Potency,[7],inactive
same,Potency,[16],inactive
same,activation,[17],2.18%
same,activation,[11],1.35%
same,Potency,[19],inactive
same,Potency,[12],inactive
Nc1cc(Cl)ccc1Cl,outcome,[14],inactive
same,Potency,[1],inactive
same,Potency,[2],inactive
same,Potency,[3],inactive
same,Potency,[20],inactive
same,Potency,[4],inactive
same,Potency,[5],inactive
same,Potency,[6],inactive
same,Potency,[7],inactive
same,Potency,[8],inactive
same,Potency,[9],inactive
same,max response,[15],3.06%
same,Potency,[16],inactive
same,activation,[17],-3.16%
same,Potency,[19],inactive
same,Potency,[12],inactive
same,max response,[13],7.64%
CCCCCOC(=O)c1ccccc1C(=O)OCCCCC,outcome,[14],inactive
same,Potency,[20],inactive
same,Potency,[5],inactive
same,Potency,[7],inactive
same,Potency,[8],inactive
same,Potency,[9],inactive
same,max response,[15],-6.11%
same,activation,[10],1.01% and -1.21%
same,activation,[11],0.174% and 4.48%
same,Potency,[18],inactive
same,Potency,[19],inactive
same,Potency,[12],inactive
same,max response,[13],4.12% and -1.01%
CC(C)OS(C)(=O)=O,outcome,[14],inactive
same,Potency,[1],inactive
same,Potency,[2],inactive
same,Potency,[3],inactive
same,Potency,[20],inactive
same,Potency,[5],inactive
same,Potency,[6],inactive
same,Potency,[7],inactive
same,Potency,[8],inactive
same,Potency,[9],inactive
same,max response,[15],0.937%
same,Potency,[16],inactive
same,activation,[17],-0.853%
same,Potency,[19],inactive
Cc1cc(N=Nc2ccccc2C)ccc1N,Potency,[1],5.01 µM (active)
same,Potency,[3],inactive
same,Potency,[4],inactive
same,Potency,[5],inactive
same,Potency,[6],inactive
same,Potency,[7],inactive
same,Potency,[8],inactive
same,Potency,[9],inactive
same,max response,[15],-17.1%
same,Potency,[16],inactive
same,activation,[17],-4.82% and -5.43%
same,activation,[10],-0.0756% and -0.721%
same,Potency,[11],44.7 µM (active)
same,Potency,[18],inactive
same,max response,[13],-13.3% and -11.6%
BrCC(Br)(Br)Br,outcome,[14],inactive
same,Potency,[1],inactive
same,Potency,[2],31.6 µM (active)
same,Potency,[3],39.8 µM (active)
same,Potency,[20],15.8 µM (active)
same,Potency,[5],20 µM (active)
same,Potency,[7],12.6 µM (active)
same,Potency,[8],15.8 µM (active)
same,Potency,[9],inactive
same,max response,[15],23.1%
same,activation,[17],-0.838%
same,activation,[10],0.84%
same,activation,[11],1.69%
O=[N+]([O-])c1ccc(Cl)c(Cl)c1Cl,outcome,[14],inactive
same,Potency,[2],inactive
same,Potency,[3],inactive
same,Potency,[4],inactive
same,Potency,[5],inactive
same,Potency,[8],inactive
same,Potency,[9],inactive
same,Potency,[16],inactive
same,activation,[10],0.972%
same,activation,[11],-1.85%
same,Potency,[18],inactive
same,Potency,[19],inactive
same,max response,[13],8.59%
